The record followed here is PubChem BioAssay (NCI).

Test systems include SK-MEL-2 melanoma; EKVX NSCLC; SN12C renal; UO-31 renal; TK-10 renal; ACHN renal; CAKI-1 renal; A498 renal; CCRF-CEM leukemia; MOLT-4 leukemia; SR leukemia; RPMI-8226 leukemia; OVCAR-8 ovarian; OVCAR-5 ovarian; OVCAR-4 ovarian; SK-OV-3 ovarian; IGROV1 ovarian; OVCAR-3 ovarian; HS 578T breast; NCI/ADR-RES ovarian.
Common to all, as to assay: NCI-60 one-dose screen, 48 h (100 = growth as untreated, 0 = no growth, -100 = all killed)
What all share (details): 10 µM unless noted

This is part of a sample that, as a whole, favours compounds with a hit. Of some 83,000 tested, about 20% had one in any assay.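 Activity criterion: percent growth below 10, measured after cells in 96-well plates were exposed to a single compound concentration for 48 hours.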 A number with no mark means an inactive call. Calls of active or inactive are those of the source.

`CCCCCCCCCCC(CN(CC)CC)C(O)c1ccccc1` (stereo not given): the growth was 65.8% in the test with SK-MEL-2 melanoma; 41.8% in the test on EKVX NSCLC; 57.1% with SN12C renal; 24.4% in the test with UO-31 renal; 45.3% in the test on TK-10 renal; 31.6% in the test on ACHN renal. The growth was 45.5% with CAKI-1 renal; 56.4% in the test on A498 renal; 4.36% (active) with CCRF-CEM leukemia; -15.2% (active) in the test with MOLT-4 leukemia; -17.6% (active) in the test with SR leukemia; 9.59% (active) with RPMI-8226 leukemia. Besides, the growth with OVCAR-8 ovarian is 53.6%; in the test with OVCAR-5 ovarian, 49.7%; in the test with OVCAR-4 ovarian, 47.5%; in the test with SK-OV-3 ovarian, 54.9%; in the test on IGROV1 ovarian, 40.7%; in the test on OVCAR-3 ovarian it was 37.7%. The growth is 45% in the test on HS 578T breast and 33.6% in the test on NCI/ADR-RES ovarian.

`O=C(O)CCCN1C(=O)/C(=C/c2cn(-c3ccccc3)nc2-c2ccc([N+](=O)[O-])cc2)SC1=S`: the growth with SK-MEL-2 melanoma is 77.6%; in the test on EKVX NSCLC, 67%; in the test with SN12C renal, 50%; with UO-31 renal, 40.2%; in the test on TK-10 renal it was 78.2%; in the test on ACHN renal, 56.8%. The growth is 65.1% in the test on CAKI-1 renal; 88.2% with A498 renal; 27.6% in the test with CCRF-CEM leukemia; 54.5% in the test on MOLT-4 leukemia; 33.3% in the test with SR leukemia; 46.8% with RPMI-8226 leukemia. For the same compound, the growth in the test on OVCAR-8 ovarian was 44.4%; in the test on OVCAR-5 ovarian, 94.3%; in the test on OVCAR-4 ovarian, 64%; with SK-OV-3 ovarian it was 59.1%; in the test with IGROV1 ovarian, 58.3%; with OVCAR-3 ovarian, 61.6%. In addition, the growth in the test on HS 578T breast is 63.6%; in the test on NCI/ADR-RES ovarian, 43.5%.

Regarding `NS(=O)(=O)c1ccccc1NC(=O)Nc1nc2ccccc2s1`, the growth with SK-MEL-2 melanoma is 102%; in the test on EKVX NSCLC it was 85.6%; in the test on SN12C renal, 98.3%; in the test on UO-31 renal, 84.1%; with TK-10 renal it was 153%; in the test on ACHN renal it was 99.4%. Besides, the growth in the test with CAKI-1 renal was 89.7%; with A498 renal, 97.6%; in the test with CCRF-CEM leukemia, 99.2%; in the test on MOLT-4 leukemia it was 102%; in the test with SR leukemia it was 94.4%; with RPMI-8226 leukemia, 102%. Further, the growth in the test with OVCAR-8 ovarian is 100%; in the test with OVCAR-5 ovarian, 101%; in the test on OVCAR-4 ovarian, 93.3%; in the test on SK-OV-3 ovarian, 97.3%; with IGROV1 ovarian, 89.1%; with OVCAR-3 ovarian, 108%. In addition, the growth in the test on HS 578T breast was 100%; in the test with NCI/ADR-RES ovarian, 99.7%.

As for `Oc1c(I)cc(I)cc1CNCCN(Cc1ccccn1)Cc1ccccn1`, the growth with SK-MEL-2 melanoma was -52.4% (active); in the test on EKVX NSCLC, -10.3% (active); in the test on SN12C renal, 16%; with UO-31 renal, -89.4% (active); in the test with TK-10 renal it was -91.5% (active); in the test on ACHN renal it was -84% (active). The growth in the test with CAKI-1 renal was -92.2% (active); with A498 renal it was -88.2% (active); in the test with CCRF-CEM leukemia, -10.1% (active); in the test on MOLT-4 leukemia it was -29.5% (active); in the test with SR leukemia, -9.62% (active); with RPMI-8226 leukemia, -12.3% (active). Also, the growth in the test with OVCAR-8 ovarian is -19.7% (active); with OVCAR-5 ovarian, -24.3% (active); in the test with OVCAR-4 ovarian it was -48.5% (active); with SK-OV-3 ovarian, -74.7% (active); in the test with IGROV1 ovarian, -66.3% (active); in the test on OVCAR-3 ovarian, -59.7% (active). Moreover, the growth is -11.3% (active) in the test with HS 578T breast and -18.4% (active) with NCI/ADR-RES ovarian.

With `N#CC(C#N)N=Nc1ccc(Br)cc1`, the growth in the test on SK-MEL-2 melanoma is 82.1%; in the test on EKVX NSCLC it was 55.9%; with SN12C renal it was 21.3%; in the test on UO-31 renal, 2.16% (active); in the test on TK-10 renal, 36.5%; in the test with ACHN renal it was 16.6%. Further, the growth was 6.33% (active) in the test on CAKI-1 renal; 100% in the test on A498 renal; 9.65% (active) in the test on CCRF-CEM leukemia; 31.8% with MOLT-4 leukemia; -15.2% (active) with SR leukemia; 11.5% with RPMI-8226 leukemia. In addition, the growth with OVCAR-8 ovarian is 28%; in the test on OVCAR-5 ovarian it was 68.3%; in the test on OVCAR-4 ovarian it was 17.7%; with SK-OV-3 ovarian, 60.3%; in the test on IGROV1 ovarian, 49.1%; in the test on OVCAR-3 ovarian, 17.7%. In addition, the growth in the test on HS 578T breast is 87.1%; in the test with NCI/ADR-RES ovarian it was 60.9%.

For `CC1=C2[C@@H](CC1)[C@]1(C)O[C@@](C(C)C)(C[C@H]1OC(=O)[C@H](C)O)[C@H]2OC(=O)/C=C/c1ccccc1`, the growth in the test with SK-MEL-2 melanoma was 80.6%; in the test on EKVX NSCLC, 66.1%; in the test with SN12C renal, 45.7%; in the test with UO-31 renal it was 0.932% (active); in the test on TK-10 renal, 90.1%; in the test on ACHN renal, 8.57% (active). For the same compound, the growth with CAKI-1 renal was 60.5%; with A498 renal, -66.1% (active); in the test with CCRF-CEM leukemia it was 85.8%; in the test on MOLT-4 leukemia it was 62.8%; in the test with SR leukemia, 71.9%; in the test with RPMI-8226 leukemia it was 65.6%. Also, the growth with OVCAR-8 ovarian is 10.2%; in the test with OVCAR-5 ovarian, 97.9%; in the test with OVCAR-4 ovarian, 81.7%; in the test on SK-OV-3 ovarian, 83.5%; in the test on IGROV1 ovarian it was 97.4%; in the test with OVCAR-3 ovarian it was 91.1%. Besides, the growth with HS 578T breast is -2.45% (active); with NCI/ADR-RES ovarian, 4.27% (active).

On to `O=C(CSc1nc2sc3c(c2c(=O)n1-c1ccccc1)CCCCC3)N/N=C/c1cccc([N+](=O)[O-])c1`, for which the growth with SK-MEL-2 melanoma is 90.2%; in the test on EKVX NSCLC it was 70.3%; in the test on SN12C renal, 66.8%; with UO-31 renal it was 75.7%; with TK-10 renal, 96.2%; with ACHN renal, 80.6%. Further, the growth in the test with CAKI-1 renal is 60%; with A498 renal, 83.7%; in the test on CCRF-CEM leukemia, 76.6%; in the test with MOLT-4 leukemia, 70.5%; in the test on SR leukemia, 38.3%; in the test with RPMI-8226 leukemia, 73.4%. Moreover, the growth with OVCAR-8 ovarian is 16.3%; with OVCAR-5 ovarian, 78%; in the test with OVCAR-4 ovarian, -6.2% (active); with SK-OV-3 ovarian, 80.4%; in the test with IGROV1 ovarian, 71.1%; in the test with OVCAR-3 ovarian it was 10.9%. The results for the growth with HS 578T breast and with NCI/ADR-RES ovarian were -1.34% (active) and 44%, respectively.
